The supplement of paper PMC10849652
Targets with a hit are over-represented here; the source holds about 8,800 in all. About 0.5% of all pairs of compound and target were hits.

Key:
Test in all cases: log2 fold change, soluble protein after heating vs DMSO (PISA); higher = thermal stabilisation; K562 lysate, 10 uM; active = over 0.2 and 3.5 SD of the protein, either way, in both replicates (recomputed)
lapatinib = compound: CS(=O)(=O)CCNCc1ccc(-c2ccc3ncnc(Nc4ccc(OCc5cccc(F)c5)c(Cl)c4)c3c2)o1 [lapatinib]
Outline: (§1)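 Dounce homogenisation of K562 pellets in PBS pH 7.4 with 1 mM MgCl2 produced a crude extract, used at 1 mg/mL protein. Exposure to 10 μM compound lasted 30 min, and aliquots were then heated for 3 min across 48°C-58°C, pooled and brought to 0.5% NP-40 at 4°C. The supernatant after 21,000xg for 90 min was quantified by TMTpro 16plex LC-MS/MS with channel sums equalised. Duplicate values are given as log-two fold change in thermal stability relative to solvent controls.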

pictilisib = compound: CS(=O)(=O)N1CCN(Cc2cc3nc(-c4cccc5[nH]ncc45)nc(N4CCOCC4)c3s2)CC1 [pictilisib]
Outline: as §1

crizotinib = compound: C[C@@H](Oc1cc(-c2cnn(C3CCNCC3)c2)cnc1N)c1c(Cl)ccc(F)c1Cl [crizotinib]
Outline: as §1

[1] = compound: C[C@H](C1=CC=C(C=C1)C(=O)NC2=C3C=CNC3=NC=C2)N
Outline: as §1

duvelisib = compound: C[C@H](Nc1ncnc2nc[nH]c12)c1cc2cccc(Cl)c2c(=O)n1-c1ccccc1 [duvelisib]
Outline: as §1

gandotinib = compound: Cc1cc(Nc2cc(CN3CCOCC3)c3nc(C)c(Cc4ccc(Cl)cc4F)n3n2)n[nH]1 [gandotinib]
Outline: as §1

tozasertib = compound: Cc1cc(Nc2cc(N3CCN(C)CC3)nc(Sc3ccc(NC(=O)C4CC4)cc3)n2)n[nH]1 [tozasertib]
Outline: as §1

doramapimod = compound: Cc1ccc(-n2nc(C(C)(C)C)cc2NC(=O)Nc2ccc(OCCN3CCOCC3)c3ccccc23)cc1 [doramapimod]
Outline: as §1

bafetinib = compound: Cc1ccc(NC(=O)c2ccc(CN3CC[C@H](N(C)C)C3)c(C(F)(F)F)c2)cc1Nc1nccc(-c2cncnc2)n1 [bafetinib]
Outline: as §1

[2] = compound: Cc1cccc(CC(=O)N2CCc3c2ccc(-c2cn(C)c4ncnc(N)c24)c3F)n1
Outline: as §1

Measured: log2 fold change

CD63 (UniProt P08962)
UniProt P08962, sequence (P08962 whole entry, looked up): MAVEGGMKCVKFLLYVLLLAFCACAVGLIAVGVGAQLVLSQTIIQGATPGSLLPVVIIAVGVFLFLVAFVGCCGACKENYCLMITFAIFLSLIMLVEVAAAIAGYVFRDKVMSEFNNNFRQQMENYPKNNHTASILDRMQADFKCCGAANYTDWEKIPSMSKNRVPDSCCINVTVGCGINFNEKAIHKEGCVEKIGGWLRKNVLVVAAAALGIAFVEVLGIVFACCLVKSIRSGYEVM
active: [1] -0.415
inactive: lapatinib 0.006 | pictilisib -0.256 | crizotinib 0.036 | duvelisib 0.025 | gandotinib 0.209 | tozasertib 0.013 | doramapimod 0.077 | bafetinib -0.08 | [2] 0.074

ATG13 isoform 2 (UniProt O75143)
UniProt O75143, sequence (O75143 whole entry, looked up): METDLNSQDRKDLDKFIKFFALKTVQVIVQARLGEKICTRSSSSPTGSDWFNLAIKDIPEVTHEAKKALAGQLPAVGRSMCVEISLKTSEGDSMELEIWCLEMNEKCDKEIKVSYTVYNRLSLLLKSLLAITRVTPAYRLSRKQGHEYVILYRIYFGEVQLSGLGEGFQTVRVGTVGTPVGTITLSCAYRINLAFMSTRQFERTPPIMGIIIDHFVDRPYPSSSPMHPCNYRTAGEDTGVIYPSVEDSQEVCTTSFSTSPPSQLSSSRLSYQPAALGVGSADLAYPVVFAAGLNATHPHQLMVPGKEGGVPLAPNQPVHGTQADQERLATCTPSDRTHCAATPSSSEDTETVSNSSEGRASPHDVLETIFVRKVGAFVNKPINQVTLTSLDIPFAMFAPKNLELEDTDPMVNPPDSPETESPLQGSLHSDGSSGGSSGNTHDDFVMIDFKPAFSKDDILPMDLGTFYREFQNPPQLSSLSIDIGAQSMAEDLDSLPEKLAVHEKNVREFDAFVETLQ
inactive: lapatinib 0.018 | pictilisib 0.014 | crizotinib -0.022 | duvelisib 0.016 | gandotinib 0.172 | tozasertib 0.05 | doramapimod 0.049 | bafetinib -0.123 | [2] 0.137
active: [1] -0.271

C18orf32 (UniProt Q8TCD1)
inactive: lapatinib -0.012 | pictilisib 0.041 | crizotinib -0.07 | [1] -0.093 | duvelisib -0.203 | gandotinib 0.001 | tozasertib -0.011 | doramapimod -0.01 | bafetinib -0.04 | [2] 0.047

ATE1 isoform 2 (UniProt O95260)
inactive: lapatinib 0.021 | pictilisib -0.058 | crizotinib 0.024 | [1] -0.089 | duvelisib -0.051 | gandotinib 0.076 | tozasertib -0.003 | doramapimod -0.071 | bafetinib -0.093 | [2] 0.029

BRD3 (UniProt Q15059)
UniProt Q15059, sequence (Q15059 whole entry, looked up): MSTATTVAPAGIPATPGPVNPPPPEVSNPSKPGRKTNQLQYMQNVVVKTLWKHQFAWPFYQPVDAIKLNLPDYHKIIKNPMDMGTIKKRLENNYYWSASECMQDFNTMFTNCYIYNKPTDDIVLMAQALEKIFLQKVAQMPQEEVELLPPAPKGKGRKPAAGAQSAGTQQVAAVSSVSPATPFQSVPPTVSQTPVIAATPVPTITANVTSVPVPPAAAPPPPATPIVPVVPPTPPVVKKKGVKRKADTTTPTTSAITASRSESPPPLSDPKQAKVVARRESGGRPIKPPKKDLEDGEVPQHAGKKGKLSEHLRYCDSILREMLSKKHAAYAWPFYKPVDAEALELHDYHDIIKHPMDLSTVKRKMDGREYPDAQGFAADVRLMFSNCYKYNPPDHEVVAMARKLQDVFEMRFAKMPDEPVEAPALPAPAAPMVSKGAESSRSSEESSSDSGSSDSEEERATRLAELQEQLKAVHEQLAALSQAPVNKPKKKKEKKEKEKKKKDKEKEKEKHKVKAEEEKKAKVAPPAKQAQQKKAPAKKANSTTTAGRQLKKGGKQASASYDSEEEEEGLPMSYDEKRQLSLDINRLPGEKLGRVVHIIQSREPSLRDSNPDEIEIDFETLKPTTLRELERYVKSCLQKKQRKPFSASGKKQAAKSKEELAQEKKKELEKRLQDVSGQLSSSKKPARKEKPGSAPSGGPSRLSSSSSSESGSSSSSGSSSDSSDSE
active: [1] -0.333
inactive: lapatinib 0.014 | pictilisib 0.004 | crizotinib -0.022 | duvelisib 0.1 | gandotinib 0.147 | tozasertib 0.048 | doramapimod -0.074 | bafetinib -0.016 | [2] 0.154

CCAR2 (UniProt Q8N163)
inactive: lapatinib 0.002 | pictilisib -0.061 | crizotinib -0.067 | [1] -0.009 | duvelisib -0.015 | gandotinib 0.058 | tozasertib 0.026 | doramapimod 0.022 | bafetinib -0.011 | [2] 0.06

CCAR2 (UniProt G3V119)
inactive: lapatinib -0.12

ATG4A (UniProt Q8WYN0)
inactive: lapatinib -0.017 | pictilisib -0.02 | crizotinib -0.033 | [1] -0.061 | duvelisib -0.009 | gandotinib -0.025 | tozasertib 0.044 | doramapimod 0.008 | bafetinib -0.014 | [2] 0.063

ATP6V0A2 (UniProt Q9Y487)
active: [1] -0.227
inactive: lapatinib -0.07 | pictilisib -0.047 | crizotinib -0.016 | duvelisib 0.026 | gandotinib 0.108 | tozasertib 0.004 | doramapimod 0.023 | bafetinib -0.046 | [2] 0.13

BPHL (UniProt Q86WA6)
UniProt Q86WA6, sequence (Q86WA6 whole entry, looked up): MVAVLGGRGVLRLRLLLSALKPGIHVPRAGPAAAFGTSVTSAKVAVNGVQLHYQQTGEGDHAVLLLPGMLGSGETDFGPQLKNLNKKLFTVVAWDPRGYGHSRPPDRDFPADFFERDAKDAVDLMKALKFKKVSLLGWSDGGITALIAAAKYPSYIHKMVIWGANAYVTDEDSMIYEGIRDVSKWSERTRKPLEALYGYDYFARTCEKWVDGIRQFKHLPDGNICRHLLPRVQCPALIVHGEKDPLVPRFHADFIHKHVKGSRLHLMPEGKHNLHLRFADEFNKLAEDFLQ
inactive: lapatinib -0.099 | crizotinib 0.099 | [1] 0.051 | duvelisib 0.061 | gandotinib -0.077 | tozasertib 0.034 | doramapimod -0.003 | bafetinib 0.132 | [2] -0.058
active: pictilisib -0.366

CHD4 isoform 2 (UniProt Q14839)
inactive: lapatinib 0.003 | pictilisib -0.004 | crizotinib -0.007 | [1] -0.05 | duvelisib -0.038 | gandotinib 0.005 | tozasertib 0.011 | doramapimod 0.021 | bafetinib -0.05 | [2] 0.05

BCR (UniProt P11274)
inactive: lapatinib -0.02 | pictilisib -0.032 | crizotinib 0.034 | [1] -0.064 | duvelisib -0.049 | gandotinib -0.013 | tozasertib 0.031 | doramapimod -0.047 | bafetinib 0.019 | [2] 0.1

CDC42BPA isoform 6 (UniProt Q5VT25)
inactive: lapatinib -0.029 | pictilisib -0.041 | crizotinib -0.061 | [1] 0.024 | duvelisib -0.007 | gandotinib -0.05 | tozasertib 0.032 | doramapimod 0.075 | bafetinib -0.056 | [2] 0.03

CCNYL1 (UniProt Q8N7R7)
UniProt Q8N7R7, sequence (Q8N7R7 whole entry, looked up): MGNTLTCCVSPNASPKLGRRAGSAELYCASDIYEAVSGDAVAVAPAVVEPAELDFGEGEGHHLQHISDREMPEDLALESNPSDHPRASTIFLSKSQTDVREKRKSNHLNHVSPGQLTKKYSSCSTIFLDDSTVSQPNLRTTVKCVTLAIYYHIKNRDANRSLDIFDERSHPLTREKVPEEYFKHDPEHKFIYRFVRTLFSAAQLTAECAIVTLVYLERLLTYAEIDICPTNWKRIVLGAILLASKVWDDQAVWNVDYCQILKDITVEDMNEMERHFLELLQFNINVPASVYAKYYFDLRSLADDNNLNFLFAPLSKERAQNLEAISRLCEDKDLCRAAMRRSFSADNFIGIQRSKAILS
inactive: lapatinib 0.018 | pictilisib -0.012 | crizotinib -0.015 | [1] -0.201 | duvelisib -0.003 | gandotinib 0.085 | tozasertib 0.052 | doramapimod -0.004 | bafetinib 0.006 | [2] 0.067

BRD4 (UniProt O60885)
inactive: lapatinib 0.044 | pictilisib 0.015 | crizotinib -0.03 | [1] -0.06 | duvelisib 0.013 | gandotinib 0.019 | tozasertib -0.031 | doramapimod 0.016 | bafetinib -0.024 | [2] -0.006

CDK9 isoform 2 (UniProt P50750)
inactive: lapatinib -0.103 | pictilisib 0.034 | crizotinib 0.067 | [1] 0.066 | duvelisib -0.026 | gandotinib 0.074 | tozasertib -0.108 | doramapimod -0.02 | bafetinib -0.125 | [2] -0.056

CEP41 (UniProt Q9BYV8)
inactive: lapatinib -0.017 | pictilisib 0.039 | crizotinib 0.062 | [1] 0.047 | duvelisib -0.013 | gandotinib 0.003 | tozasertib 0.086 | doramapimod 0.044 | bafetinib -0.067 | [2] 0.007

CES2 isoform 4 (UniProt O00748)
UniProt O00748, sequence (O00748 whole entry, looked up): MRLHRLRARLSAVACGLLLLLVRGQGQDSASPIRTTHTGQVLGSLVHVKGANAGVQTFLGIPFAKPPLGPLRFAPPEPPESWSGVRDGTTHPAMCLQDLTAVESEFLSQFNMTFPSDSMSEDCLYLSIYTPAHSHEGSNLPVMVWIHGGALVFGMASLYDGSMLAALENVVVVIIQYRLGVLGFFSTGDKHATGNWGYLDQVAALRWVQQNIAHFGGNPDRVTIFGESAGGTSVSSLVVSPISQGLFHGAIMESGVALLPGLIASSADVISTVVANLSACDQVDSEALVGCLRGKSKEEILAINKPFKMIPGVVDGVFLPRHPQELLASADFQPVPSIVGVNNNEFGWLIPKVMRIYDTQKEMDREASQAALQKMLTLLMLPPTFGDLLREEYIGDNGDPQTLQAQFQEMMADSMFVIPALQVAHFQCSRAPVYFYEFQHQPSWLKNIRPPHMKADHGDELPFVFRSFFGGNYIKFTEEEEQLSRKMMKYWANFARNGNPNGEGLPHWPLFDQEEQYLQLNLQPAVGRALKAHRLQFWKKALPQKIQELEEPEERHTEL
inactive: lapatinib 0.027 | pictilisib 0.32 | crizotinib 0.079 | [1] -0.003 | duvelisib 0.021 | gandotinib 0.016 | tozasertib 0 | doramapimod 0.015 | bafetinib 0.154 | [2] 0.036

ATG7 (UniProt O95352)
inactive: lapatinib 0.006 | pictilisib -0.002 | crizotinib -0.015 | [1] -0.037 | duvelisib 0 | gandotinib -0.035 | tozasertib -0.015 | doramapimod 0.02 | bafetinib -0.024 | [2] 0.006

CHCHD7 isoform 4 (UniProt Q9BUK0)
UniProt Q9BUK0, sequence (Q9BUK0 whole entry, looked up): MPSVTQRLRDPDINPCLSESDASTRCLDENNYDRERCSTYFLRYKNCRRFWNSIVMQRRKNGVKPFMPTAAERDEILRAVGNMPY
active: [1] -0.382
inactive: lapatinib 0.079 | pictilisib 0.06 | crizotinib -0.052 | duvelisib -0.01 | gandotinib 0.266 | tozasertib -0.077 | doramapimod 0.026 | bafetinib -0.001 | [2] 0.187

CASP6 (UniProt P55212)
UniProt P55212, sequence (P55212 whole entry, looked up): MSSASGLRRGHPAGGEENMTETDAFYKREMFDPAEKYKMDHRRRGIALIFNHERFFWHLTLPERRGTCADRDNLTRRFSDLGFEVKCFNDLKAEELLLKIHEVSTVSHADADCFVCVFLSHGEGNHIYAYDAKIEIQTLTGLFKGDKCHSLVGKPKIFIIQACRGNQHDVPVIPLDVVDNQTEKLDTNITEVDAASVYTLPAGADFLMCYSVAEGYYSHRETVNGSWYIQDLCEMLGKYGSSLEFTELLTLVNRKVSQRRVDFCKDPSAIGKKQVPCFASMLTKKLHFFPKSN
inactive: lapatinib 0.024 | pictilisib -0.004 | crizotinib 0.009 | [1] 0.195 | duvelisib 0.003 | gandotinib -0.02 | tozasertib 0.022 | doramapimod 0.013 | bafetinib 0.054 | [2] -0.038

CAMK2G isoform 8 (UniProt Q13555)
inactive: lapatinib -0.013 | pictilisib -0.008 | crizotinib -0.177 | [1] -0.053 | duvelisib -0.083 | gandotinib 0.085 | tozasertib -0.037 | doramapimod -0.049 | bafetinib 0.001 | [2] -0.07

CCNH (UniProt P51946)
inactive: lapatinib 0.005 | pictilisib -0.012 | crizotinib 0.012 | [1] 0.026 | duvelisib 0.072 | gandotinib -0.002 | tozasertib 0.013 | doramapimod 0.037 | bafetinib -0.022 | [2] -0.023

CAMKK2 (UniProt Q96RR4)
UniProt Q96RR4, sequence (Q96RR4 whole entry, looked up): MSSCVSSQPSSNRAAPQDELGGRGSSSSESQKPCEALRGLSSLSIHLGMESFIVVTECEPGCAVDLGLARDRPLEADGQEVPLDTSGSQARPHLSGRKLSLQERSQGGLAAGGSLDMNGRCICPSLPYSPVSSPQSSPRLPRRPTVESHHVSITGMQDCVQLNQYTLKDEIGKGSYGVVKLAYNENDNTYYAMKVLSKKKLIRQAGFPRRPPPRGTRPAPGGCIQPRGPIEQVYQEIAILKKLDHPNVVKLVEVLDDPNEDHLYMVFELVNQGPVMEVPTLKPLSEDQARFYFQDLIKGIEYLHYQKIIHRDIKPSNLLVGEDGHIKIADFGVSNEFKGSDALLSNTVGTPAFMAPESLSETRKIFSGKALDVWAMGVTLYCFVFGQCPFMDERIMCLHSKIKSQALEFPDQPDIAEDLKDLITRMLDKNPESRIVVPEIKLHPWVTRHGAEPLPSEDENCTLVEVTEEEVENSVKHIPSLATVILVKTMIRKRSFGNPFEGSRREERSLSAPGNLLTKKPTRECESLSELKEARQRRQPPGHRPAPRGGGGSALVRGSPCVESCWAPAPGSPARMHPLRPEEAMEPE
inactive: lapatinib -0.018 | pictilisib 0.006 | crizotinib 0.108 | [1] 0.023 | duvelisib 0.058 | tozasertib -0.055 | doramapimod 0.031 | bafetinib 0.018 | [2] -0.056
active: gandotinib 0.257

BORCS5 (UniProt Q969J3)
inactive: lapatinib 0.015 | pictilisib 0.096 | crizotinib -0.002 | [1] 0.037 | duvelisib 0.037 | gandotinib -0.038 | tozasertib 0.007 | doramapimod -0.011 | bafetinib -0.042 | [2] -0.006

CEP76 (UniProt Q8TAP6)
inactive: lapatinib -0.031 | pictilisib -0.073 | crizotinib -0.106 | [1] -0.063 | duvelisib 0.141 | gandotinib 0.007 | tozasertib 0.079 | doramapimod 0.085 | bafetinib -0.115 | [2] 0.027

CALB2 (UniProt P22676)
inactive: lapatinib 0.009 | pictilisib -0.07 | crizotinib 0.01 | [1] -0.041 | duvelisib 0.031 | gandotinib 0.092 | tozasertib 0.056 | doramapimod 0.003 | bafetinib 0.082 | [2] -0.007

CCDC85B (UniProt Q15834)
inactive: lapatinib 0 | pictilisib -0.042 | crizotinib 0.006 | [1] -0.016 | duvelisib 0.081 | gandotinib -0.032 | tozasertib 0.248 | doramapimod 0.098 | bafetinib 0.054 | [2] 0.011

CARNMT1 (UniProt Q8N4J0)
inactive: lapatinib 0.01 | pictilisib -0.029 | crizotinib -0.131 | duvelisib 0.018 | gandotinib 0.038 | tozasertib -0.04 | doramapimod 0.01 | bafetinib -0.078 | [2] 0.181
active: [1] -0.354

ATXN2 (UniProt Q99700)
UniProt Q99700, sequence (Q99700 whole entry, looked up): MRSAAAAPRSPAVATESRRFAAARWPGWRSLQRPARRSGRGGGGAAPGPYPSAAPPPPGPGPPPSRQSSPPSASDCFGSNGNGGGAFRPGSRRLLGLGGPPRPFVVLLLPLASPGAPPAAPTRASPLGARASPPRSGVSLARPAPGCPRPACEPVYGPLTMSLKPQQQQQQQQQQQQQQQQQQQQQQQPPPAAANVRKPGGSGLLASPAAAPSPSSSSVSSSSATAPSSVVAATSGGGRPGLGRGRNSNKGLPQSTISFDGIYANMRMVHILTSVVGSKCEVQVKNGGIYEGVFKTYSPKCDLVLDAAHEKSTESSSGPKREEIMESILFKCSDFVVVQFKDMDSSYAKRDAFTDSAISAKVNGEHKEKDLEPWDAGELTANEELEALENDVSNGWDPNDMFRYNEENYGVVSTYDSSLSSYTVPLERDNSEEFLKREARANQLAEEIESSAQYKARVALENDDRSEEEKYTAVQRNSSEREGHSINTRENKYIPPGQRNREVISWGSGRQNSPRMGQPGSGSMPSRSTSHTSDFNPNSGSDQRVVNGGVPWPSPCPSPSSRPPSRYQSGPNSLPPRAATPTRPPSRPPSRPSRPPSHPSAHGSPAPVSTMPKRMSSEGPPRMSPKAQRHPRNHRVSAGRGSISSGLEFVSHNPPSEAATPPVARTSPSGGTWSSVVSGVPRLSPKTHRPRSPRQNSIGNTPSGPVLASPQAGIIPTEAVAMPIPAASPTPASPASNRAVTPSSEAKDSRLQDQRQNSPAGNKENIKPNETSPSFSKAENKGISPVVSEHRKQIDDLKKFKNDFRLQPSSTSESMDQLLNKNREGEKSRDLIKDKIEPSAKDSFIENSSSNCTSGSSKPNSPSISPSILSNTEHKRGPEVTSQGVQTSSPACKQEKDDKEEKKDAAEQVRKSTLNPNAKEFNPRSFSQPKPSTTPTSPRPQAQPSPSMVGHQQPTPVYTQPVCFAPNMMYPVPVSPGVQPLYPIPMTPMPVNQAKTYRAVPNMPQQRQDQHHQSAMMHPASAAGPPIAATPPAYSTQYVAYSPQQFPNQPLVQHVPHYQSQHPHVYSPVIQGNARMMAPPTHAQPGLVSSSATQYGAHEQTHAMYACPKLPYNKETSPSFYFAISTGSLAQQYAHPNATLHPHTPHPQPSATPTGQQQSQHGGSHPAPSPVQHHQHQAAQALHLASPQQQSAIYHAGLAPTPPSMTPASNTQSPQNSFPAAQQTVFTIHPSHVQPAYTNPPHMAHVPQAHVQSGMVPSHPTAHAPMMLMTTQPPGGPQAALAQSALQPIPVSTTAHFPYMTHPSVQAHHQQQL
inactive: lapatinib 0.006 | pictilisib -0.042 | crizotinib 0.028 | [1] 0.019 | duvelisib 0.025 | gandotinib 0.001 | tozasertib 0.011 | doramapimod 0.017 | bafetinib -0.012 | [2] -0.006

C1orf112 (UniProt Q9NSG2)
inactive: lapatinib 0.018 | pictilisib -0.004 | crizotinib -0.055 | [1] -0.073 | duvelisib -0.035 | gandotinib 0.232 | tozasertib -0.091 | doramapimod 0.021 | bafetinib 0.005
active: [2] 0.279
